Experimental data from paper PMC10726135, “HNF4α isoforms regulate the circadian balance between carbohydrate and lipid metabolism in the liver”.
Over roughly 18,000 sequences, “log2 normalized intensity” has its median near 0.36; the highest 2% begin near 7.3. The sample holds the highest values, similar sequences and a random draw of the others, so the mix is not that of the screen.

biological target: T1, HNF4alpha8 (COS-7 nuclear extract) (Homo sapiens, UniProt P41235-5 1-452); test: protein-binding microarray; COS-7 nuclear extract on double-stranded Agilent 4x180k PBM; binding buffer, salt, pH and temperature not given in the material; high values mean tight binding; details: chain copies: 2; label: 3' end of strand 1 on the slide; dsDNA, one strand shown
T1 sequence: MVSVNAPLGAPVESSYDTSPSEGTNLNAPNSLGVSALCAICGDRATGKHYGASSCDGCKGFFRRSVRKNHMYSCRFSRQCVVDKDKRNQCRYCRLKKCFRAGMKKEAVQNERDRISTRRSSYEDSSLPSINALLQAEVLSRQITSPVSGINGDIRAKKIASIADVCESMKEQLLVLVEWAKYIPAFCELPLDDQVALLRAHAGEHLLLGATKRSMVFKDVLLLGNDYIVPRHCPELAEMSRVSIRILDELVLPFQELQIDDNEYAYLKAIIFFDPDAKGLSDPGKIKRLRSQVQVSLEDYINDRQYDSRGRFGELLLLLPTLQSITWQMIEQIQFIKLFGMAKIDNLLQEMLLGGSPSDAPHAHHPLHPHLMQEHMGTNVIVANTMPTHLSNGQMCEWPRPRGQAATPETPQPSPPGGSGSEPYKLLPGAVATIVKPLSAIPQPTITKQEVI
In short: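 Using CaPO4, COS-7 cells were transiently transfected with a human HNF4α isoform expression vector, and their nuclear extracts were applied to a custom Agilent SurePrint G3 4x180k double-stranded oligonucleotide array (~60 nt; ~44,000 test sequences in quadruplicate). Bound HNF4α was imaged at 2-µm resolution with an Agilent G2565CA scanner. Agilent software supplied the background-corrected, normalized gProcessedSignal that serves as the binding signal.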

Sequence	binding signal [log2 normalized intensity]
CCCTCGACCTTTGCCCTCCATAAGGGGGAGGCCTAGGGAGATTAGAGTATCGGTCGA	6.74
ATTCAGCATTGCTTGGGAGCAGTCCTTGGGGCCTAGGGAGATTAGAGTATCGGTCGA	-0.959
TCTGCAGCAGATGGCCAGCCTTTGGACTTTGCCTAGGGAGATTAGAGTATCGGTCGA	8.08
CTATCTGCCTGCAGGAGAGAGCAAAGTCCAGCCTAGGGAGATTAGAGTATCGGTCGA	8.21
TTTGGCCCCCAGAGCCCCGTGTCTCCCTACGCCTAGGGAGATTAGAGTATCGGTCGA	4.89
AGAGCAGGAATTCTGATCTTTGACCTCTCCGCCTAGGGAGATTAGAGTATCGGTCGA	8.08
GAATGTTGAACCTTTCTTTGTCTTTGCAATGCCTAGGGAGATTAGAGTATCGGTCGA	1.98
GCAATGTGGACTTTGTCCTGTGGGCTGTAAGCCTAGGGAGATTAGAGTATCGGTCGA	8.03
AGAGGGGGTTTGTTTTTTGCCCTTTGTACCGCCTAGGGAGATTAGAGTATCGGTCGA	8.63
CACCTTTGGATCCAGCTCCTGATGTTTGGTGCCTAGGGAGATTAGAGTATCGGTCGA	2.43
AGACTTTTTTTTTCTTAATTGCCCTTTGCCGCCTAGGGAGATTAGAGTATCGGTCGA	5.04
GTGCTCCCTCCCCCTGCATGAACCTTTGCTGCCTAGGGAGATTAGAGTATCGGTCGA	3.72
GTGGACTTTGTCCTGTGGGCTGTAAAAATCGCCTAGGGAGATTAGAGTATCGGTCGA	5.73
AGTCAATCCCGTGGACTTTGCCTGCCCATCGCCTAGGGAGATTAGAGTATCGGTCGA	5.08
GGGGACCTTTGGCCTTTACCTGTTACTTATGCCTAGGGAGATTAGAGTATCGGTCGA	4.06
AAAAAAAAAAATTACTGACCCTTGCACTGTGCCTAGGGAGATTAGAGTATCGGTCGA	5.45
ACCAGACTACCTCTTTAGGCTGGACTCTGAGCCTAGGGAGATTAGAGTATCGGTCGA	4.7
ACTTTGACCTAGAAGCCAGGGACCAGGAAGGCCTAGGGAGATTAGAGTATCGGTCGA	-0.796
ATAAGGGGCAGCAAACCTACCTGAACTTTGGCCTAGGGAGATTAGAGTATCGGTCGA	3.58
CCTGACCTGCCCTTTGTCCCTCCTGCTAGTGCCTAGGGAGATTAGAGTATCGGTCGA	3.93
GGATCGGAACCCCACCCCCACGCCCCCCAGGCCTAGGGAGATTAGAGTATCGGTCGA	7.03
CCAGCTAGAAGCAGTGGGACAAAGGTCACAGCCTAGGGAGATTAGAGTATCGGTCGA	6.82

Sequence	binding signal [log2 normalized intensity]
AAAGCCATCAGCACTGGTTCAAAGTGTAGCGCCTAGGGAGATTAGAGTATCGGTCGA	1.25
TTATCAGGACTTTGTGATTACATTGAGTCCGCCTAGGGAGATTAGAGTATCGGTCGA	1.97
GGCTTGATCCCTGAACTTTGCTCCCACCCTGCCTAGGGAGATTAGAGTATCGGTCGA	6.25
TTATCTTGATGGTTAAAGTCCAATCTTCTGGCCTAGGGAGATTAGAGTATCGGTCGA	4.82
CCTCAGTGTGGGACTTTGGTCTGCTGAGTCGCCTAGGGAGATTAGAGTATCGGTCGA	3.95
GCAAGCTTGACCTTTGATCCAGGCTCAGTGGCCTAGGGAGATTAGAGTATCGGTCGA	8.22
AGCAATTCAAATTCTTTGCCATGACCTTTGGCCTAGGGAGATTAGAGTATCGGTCGA	6.24
CTGGGCCCTGCCTGACCTGCCCTTTGTCCCGCCTAGGGAGATTAGAGTATCGGTCGA	6.91
GAGGCCAGTTTGACCTTTGCATTCTTACCCGCCTAGGGAGATTAGAGTATCGGTCGA	7.03
GAGATGAGGCTCAGACCTGACCTTTGGATTGCCTAGGGAGATTAGAGTATCGGTCGA	8.85
GAGGTGGGCCCAGGGTTCTCTGTGACCTTTGCCTAGGGAGATTAGAGTATCGGTCGA	7.62
AATACTCCAGTCATTGTACAAACACATACCGCCTAGGGAGATTAGAGTATCGGTCGA	-0.533
GGGTCCTGGCAGCACCTGAAGAATTTGGACGCCTAGGGAGATTAGAGTATCGGTCGA	1.76
CTTCCAGTCCACAGTCCAGTGACTATCTGCGCCTAGGGAGATTAGAGTATCGGTCGA	1.02
ATTACCAATGAGAAACCTCAAAGGTTAGGGGCCTAGGGAGATTAGAGTATCGGTCGA	0.852
TAAGTGTGGGTTTAAGTAAGCCCCCTTCCCGCCTAGGGAGATTAGAGTATCGGTCGA	4.85
TTTTCAATCTTATTTTTACTATGTGGCATTGCCTAGGGAGATTAGAGTATCGGTCGA	1.35
TTACTGGACTTGATCCATTCTACCCCTGTGGCCTAGGGAGATTAGAGTATCGGTCGA	2.82
ACCCACCCACCTATGTCCTTATCCTCATTGGCCTAGGGAGATTAGAGTATCGGTCGA	0.831
GAGGTCTGGACCCTTGGCACTTTCACGATAGCCTAGGGAGATTAGAGTATCGGTCGA	1.79
CCAATTCACAGAACTCCCTAAGTGGCCTCAGCCTAGGGAGATTAGAGTATCGGTCGA	0.0537
AACGGTTCAAAGGACAGACTTTGGACCTGGGCCTAGGGAGATTAGAGTATCGGTCGA	7.98

Sequence	binding signal [log2 normalized intensity]
TTGCCCTTCTTGGATGCCCTTCCCTAACCCGCCTAGGGAGATTAGAGTATCGGTCGA	3.04
TTATCTTGGTGCCTGCAGAGCCTCCCCATTGCCTAGGGAGATTAGAGTATCGGTCGA	2.69
TGTGGGTAATTAATCTGATCGCCCTCCCCCGCCTAGGGAGATTAGAGTATCGGTCGA	5.29
AAACTTATCTTGTGACCTTTGACTCATTATGCCTAGGGAGATTAGAGTATCGGTCGA	7.16
GCTCAGCTGGTTGCCCCTTTGACCCTCGGGGCCTAGGGAGATTAGAGTATCGGTCGA	7.06
AGGGATTGTTTAGGTACAAAGTCCATTGGAGCCTAGGGAGATTAGAGTATCGGTCGA	8.46
AGCGATCATGGGTGACCCGTTAAGAATGAGGCCTAGGGAGATTAGAGTATCGGTCGA	1.24
CAAAAATGATACCCCAGAGTACAGCACTTTGCCTAGGGAGATTAGAGTATCGGTCGA	1.2
TCCTATTCGGTGCTGACCTTTGTTCACATTGCCTAGGGAGATTAGAGTATCGGTCGA	6.64
GAGTACTTGGACTTTAACCTTTAGATTACTGCCTAGGGAGATTAGAGTATCGGTCGA	7.94
AGTTTTGCAACATACTGAAAAAGGGTTGTGGCCTAGGGAGATTAGAGTATCGGTCGA	1.23
TTCTGCCCCTTGCTCCTGCTTGCTGGCTTTGCCTAGGGAGATTAGAGTATCGGTCGA	1.35
CTATGTCAGGCCATTTCACCTTTGCCCTGTGCCTAGGGAGATTAGAGTATCGGTCGA	7.53
AATTTGAACCAAGATCTGTGAAAGAAAAGTGCCTAGGGAGATTAGAGTATCGGTCGA	-0.147
CATCTGAACTCTTCATGGACTCCTCTTATCGCCTAGGGAGATTAGAGTATCGGTCGA	2.06
GGACTTTGGTCTCATGGGCCTAAACATTCCGCCTAGGGAGATTAGAGTATCGGTCGA	5.24
ATGGAGCTGGAGGGCAAAGGTCAGAGGCTGGCCTAGGGAGATTAGAGTATCGGTCGA	6.88
TACCATGGGAGACCTCAGGGGTCATCAGATGCCTAGGGAGATTAGAGTATCGGTCGA	3.08
ACAGCACTGACCTTTGAGAGTCAACACTGAGCCTAGGGAGATTAGAGTATCGGTCGA	3.53
AACTGTACTTTGGACTGGGGACCTGGTCTGGCCTAGGGAGATTAGAGTATCGGTCGA	4.79
TTTGATGGACATTGCTGGTGGTGGTAGATCGCCTAGGGAGATTAGAGTATCGGTCGA	1.45
TTTGTCCCCCACCTGTGAAGATAAGCTGTCGCCTAGGGAGATTAGAGTATCGGTCGA	3.17

Sequence	binding signal [log2 normalized intensity]
CCTTGGATCTCCTGCACCTGAACTTTGCTCGCCTAGGGAGATTAGAGTATCGGTCGA	6.94
GTTGAGAACTGAGTTTAGAATTTGAACTATGCCTAGGGAGATTAGAGTATCGGTCGA	3.68
CATACTTCTTCCTGTTTGACCTTCGAACCCGCCTAGGGAGATTAGAGTATCGGTCGA	10.1
AGTCCAAAGGTCAGCCGGGGAAGGTGCAGGGCCTAGGGAGATTAGAGTATCGGTCGA	5.55
GAGAGGCTTATGCATGGGAGATCTTCAGTAGCCTAGGGAGATTAGAGTATCGGTCGA	-0.357
GATGAGTGACCTTTGACCTCAGAGAGCCGGGCCTAGGGAGATTAGAGTATCGGTCGA	9.88
TAAGGAGCTGAGTCATAGTGGACTTTGCCTGCCTAGGGAGATTAGAGTATCGGTCGA	7.86
CCTGTCTGACAGGATGAATTTATTGCCCTCGCCTAGGGAGATTAGAGTATCGGTCGA	3.21
CACAGTGTTATTTGCTGAGGTGGGGGAGGTGCCTAGGGAGATTAGAGTATCGGTCGA	0.772
CCTTGGGTCTGTAATCTCACAACTCAGAAGGCCTAGGGAGATTAGAGTATCGGTCGA	-0.129
CTTTCTATCAGCTCTCCGTGGACTTTGCCCGCCTAGGGAGATTAGAGTATCGGTCGA	9.95
ATGGTTAAGGTGAAAGTCCGACTTTTAAGAGCCTAGGGAGATTAGAGTATCGGTCGA	4.06
TCAGTTTGGCTCTTATGTCCCTCCTGACCTGCCTAGGGAGATTAGAGTATCGGTCGA	3.83
TTAGCTTCCTCCCTTGGAATGTGACCTTAGGCCTAGGGAGATTAGAGTATCGGTCGA	5.27
ATGTGGTCCTAAGACTAACCTTTGACCATCGCCTAGGGAGATTAGAGTATCGGTCGA	8.15
TCTGTCTGAGACCACTTAAGCCTGGAATTCGCCTAGGGAGATTAGAGTATCGGTCGA	-0.0786
AAATCATGGATCTGTGCTCAGATCCTGCTCGCCTAGGGAGATTAGAGTATCGGTCGA	-0.984
CTCTTTTACTGTACTTCTTTAGGACTGCTCGCCTAGGGAGATTAGAGTATCGGTCGA	1.37
TGTGCTAGATACTGGAGATATGTTGCTGGAGCCTAGGGAGATTAGAGTATCGGTCGA	0.67
